# PubChem BioAssay (EPA / NIEHS)
# Activity calls are given as the source filed them. How the source made its calls: active means hit-call score of the fitted dose curve at least 0.9, where 1 is the maximum; inactive means score below 0.9.
# How the values were obtained:
# [1] = BSK_CASM3C_SRB: Viability Assessment in the BioMAP Diversity Plus: CASM3C Assay (AID 2283050); conditions: primary human coronary artery smooth muscle cells;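 further: total protein by SRB staining as cytotoxicity measure in parallel cultures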
# [2] = read-out: Thrombomodulin, THBD (gene 7056); assay: BSK_CASM3C_Thrombomodulin: BioMAP Diversity Plus: CASM3C Assay for Thrombomodulin Biomarker Activity (AID 2283051); conditions: primary human coronary artery smooth muscle cells; actives raise or lower the signal;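 further: thrombomodulin protein level measured by ELISA 24 h after dosing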
# [3] = read-out: Tissue Factor, F3 (gene 2152); assay: BSK_CASM3C_TissueFactor: BioMAP Diversity Plus: CASM3C Assay for Tissue Factor Biomarker Activity (AID 2283052); conditions: primary human coronary artery smooth muscle cells; actives raise or lower the signal;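 further: cell surface tissue factor protein level read by ELISA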
# [4] = read-out: Urokinase-type plasminogen activator receptor (uPAR), PLAUR (gene 5329); assay: BSK_CASM3C_uPAR: BioMAP Diversity Plus: CASM3C Assay for Urokinase-type plasminogen activator receptor (uPAR) Biomarker Activity (AID 2283054); conditions: primary human coronary artery smooth muscle cells; actives raise or lower the signal;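 further: cell-surface uPAR protein level quantified by ELISA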
# [5] = read-out: Vascular cell adhesion molecule 1 (VCAM1), VCAM1 (gene 7412); assay: BSK_CASM3C_VCAM1: BioMAP Diversity Plus: CASM3C Assay for Vascular cell adhesion molecule 1 (VCAM1) Biomarker Activity (AID 2283055); conditions: primary human coronary artery smooth muscle cells; actives raise or lower the signal;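 further: VCAM-1 protein level quantified by ELISA on the cells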
# [6] = read-out: Collagen III, COL3A1 (gene 1281); assay: BSK_hDFCGF_CollagenIII: BioMAP Diversity Plus: hDFCGF Assay for Collagen III Biomarker Activity (AID 2283056); conditions: primary human foreskin fibroblasts; actives raise or lower the signal
# Procedure, shortened: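 Response relative to DMSO, fitted in both directions, reflects ELISA-measured collagen III in human primary skin fibroblasts 24 h after compound addition.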
# [7] = read-out: Epidermal growth factor receptor (EGFR), EGFR (gene 1956); assay: BSK_hDFCGF_EGFR: BioMAP Diversity Plus: hDFCGF Assay for Epidermal growth factor receptor (EGFR) Biomarker Activity (AID 2283057); conditions: primary human foreskin fibroblasts; actives raise or lower the signal
# Procedure, shortened: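 Primary human foreskin fibroblasts were exposed to compound for 24 h, after which cell-surface EGFR was quantified by ELISA. Activity was fitted bidirectionally against the DMSO negative control as baseline.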
# [8] = read-out: Interleukin-8 (IL8), CXCL8 (gene 3576); assay: BSK_hDFCGF_IL8: BioMAP Diversity Plus: hDFCGF Assay for Interleukin-8 (IL8) Biomarker Activity (AID 2283058); conditions: primary human foreskin fibroblasts; actives raise or lower the signal
# Procedure, shortened: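 Fibroblast monolayers (human foreskin, hDFCGF) received test chemical for 24 h before ELISA detection of IL-8; either increases or decreases relative to DMSO count as activity.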
# [9] = read-out: Macrophage colony-stimulating factor (MCSF), CSF1 (gene 1435); assay: BSK_hDFCGF_MCSF: BioMAP Diversity Plus: hDFCGF Assay for Macrophage colony-stimulating factor (MCSF) Biomarker Activity (AID 2283060); conditions: primary human foreskin fibroblasts; actives raise or lower the signal
# Procedure, shortened: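 fibroblasts (human foreskin, primary), 24 h post-dose; M-CSF by ELISA; bidirectional fit, DMSO = baseline.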
# [10] = BSK_hDFCGF_SRB: Viability Assessment in the BioMAP Diversity Plus: hDFCGF Assay (AID 2283061); conditions: primary human foreskin fibroblasts;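 further: cells exposed to compound for 24 h before the read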
# Procedure, shortened: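 SRB-based viability read on primary human skin fibroblasts at 24 h: TCA fixation, 0.1% dye, 560 nm. Gain or loss of signal is fitted against the DMSO negative control.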
# [11] = read-out: TIMP metallopeptidase inhibitor 1 (TIMP1), TIMP1 (gene 7076); assay: BSK_hDFCGF_TIMP1: BioMAP Diversity Plus: hDFCGF Assay for TIMP metallopeptidase inhibitor 1 (TIMP1) Biomarker Activity (AID 2283062); conditions: primary human foreskin fibroblasts; actives raise or lower the signal
# Procedure, shortened: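 Bidirectional curve fitting against DMSO baseline yielded this endpoint, based on ELISA detection of TIMP-1 in primary human foreskin fibroblasts exposed to compound for 24 h.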
# [12] = read-out: Monokine induced gamma interferon (MIG), CXCL9 (gene 4283); assay: BSK_hDFCGF_MIG: BioMAP Diversity Plus: hDFCGF Assay for Monokine induced gamma interferon (MIG) Biomarker Activity (AID 2283063); conditions: primary human foreskin fibroblasts; actives raise or lower the signal
# Procedure, shortened: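 Endpoint derived by bidirectional fitting relative to DMSO; MIG quantified via ELISA in primary human foreskin fibroblasts harvested 24 h after dosing.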
# [13] = read-out: Matrix Metallopeptidase 1 (MMP1), MMP1 (gene 4312); assay: BSK_hDFCGF_MMP1: BioMAP Diversity Plus: hDFCGF Assay for Matrix Metallopeptidase 1 (MMP1) Biomarker Activity (AID 2283064); conditions: primary human foreskin fibroblasts; actives raise or lower the signal
# Procedure, shortened: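 Primary human foreskin fibroblasts exposed to chemicals for 24 h; MMP1 measured by ELISA. Cytotoxicity tracked by SRB staining in parallel cultures; bidirectional fit relative to DMSO.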
# [14] = read-out: Intercellular Adhesion Molecule 1 (ICAM1), ICAM1 (gene 3383); assay: BSK_KF3CT_ICAM1: BioMAP Diversity Plus: KF3CT Assay for Intercellular Adhesion Molecule 1 (ICAM1) Biomarker Activity (AID 2283067); conditions: primary human keratinocytes with fibroblasts; actives raise or lower the signal
# Procedure, shortened: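 Bidirectional curve fitting against a DMSO baseline was applied to ICAM-1 ELISA signal from primary human skin co-cultures harvested 24 h after treatment, with SRB staining of parallel wells for overt cytotoxicity.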
# [15] = read-out: Interferon-gamma inducible Protein 10 (IP10), CXCL10 (gene 3627); assay: BSK_KF3CT_IP10: BioMAP Diversity Plus: KF3CT Assay for Interferon-gamma inducible Protein 10 (IP10) Biomarker Activity (AID 2283068); conditions: primary human keratinocytes with fibroblasts; actives raise or lower the signal
# Procedure, shortened: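 Human keratinocyte plus foreskin fibroblast primary co-culture exposed to test chemical for 24 h; IP-10 measured by ELISA. Concentration-response fitted bidirectionally against DMSO control as baseline.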
# [16] = BSK_KF3CT_SRB: Viability Assessment in the BioMAP Diversity Plus: KF3CT Assay (AID 2283069); conditions: primary human keratinocytes with fibroblasts;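 further: total protein by sulforhodamine B staining as a cytotoxicity measure; fitted for both signal gain and loss against DMSO baseline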
# Procedure, shortened: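 Human keratinocyte and foreskin fibroblast co-culture exposed to chemical for 24 h. Total protein measured in parallel cultures by 0.1% sulforhodamine B staining after 10% TCA fixation, read at 560 nm; bidirectional fit relative to DMSO.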
# [17] = read-out: Plasminogen activator inhibitor-1 (PAI1), SERPINE1 (gene 5054); assay: BSK_hDFCGF_PAI1: BioMAP Diversity Plus: hDFCGF Assay for Plasminogen activator inhibitor-1 (PAI1) Biomarker Activity (AID 2283066); conditions: primary human foreskin fibroblasts; actives raise or lower the signal
# Procedure, shortened: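 Human foreskin fibroblasts in the hDFCGF system were dosed with compound for 24 h; PAI-1 was quantified by ELISA. Bidirectional curve fitting used DMSO as negative control and baseline.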
smiles,measurement,setting,value
O=S1OCC2C(CO1)C1(Cl)C(Cl)=C(Cl)C2(Cl)C1(Cl)Cl (stereo not drawn),AC50,[1],32.4 µM (active)
same,AC50,[2],14.3 µM (active)
same,outcome,[3],inactive
same,AC50,[4],36.6 µM (active)
same,AC50,[5],25.8 µM (active)
same,AC50,[6],22.5 µM (active)
same,outcome,[7],inactive
same,AC50,[8],33.8 µM (active)
same,AC50,[9],24.2 µM (active)
same,AC50,[10],26.7 µM (active)
same,AC50,[11],32 µM (active)
same,AC50,[12],37.6 µM (active)
same,AC50,[13],36.7 µM (active)
same,AC50,[14],31.9 µM (active)
same,AC50,[15],29.9 µM (active)
same,AC50,[16],29.5 µM (active)
CCN(CC)C(=O)SCc1ccc(Cl)cc1,outcome,[1],inactive
same,outcome,[2],inactive
same,outcome,[3],inactive
same,outcome,[4],inactive
same,outcome,[5],inactive
same,outcome,[6],inactive
same,outcome,[7],inactive
same,outcome,[8],inactive
same,outcome,[9],inactive
same,outcome,[10],inactive
same,outcome,[11],inactive
same,outcome,[12],inactive
same,outcome,[13],inactive
same,outcome,[17],inactive
same,outcome,[14],inactive
same,outcome,[15],inactive
same,outcome,[16],inactive
CC1(C)C(C=C(Cl)Cl)C1C(=O)OC(C#N)c1ccc(F)c(Oc2ccccc2)c1 (stereo not drawn),outcome,[1],inactive
same,AC50,[2],33.8 µM (active)
same,outcome,[3],inactive
same,outcome,[4],inactive
same,outcome,[5],inactive
same,AC50,[6],0.189 µM (active)
same,AC50,[7],3.84 µM (active)
same,outcome,[8],inactive
same,outcome,[9],inactive
same,AC50,[10],31.1 µM (active)
same,outcome,[11],inactive
same,outcome,[12],inactive
same,outcome,[13],inactive
same,outcome,[17],inactive
same,outcome,[14],inactive
same,outcome,[15],inactive
same,outcome,[16],inactive
O=C(O)CCCOc1ccc(Cl)cc1Cl,outcome,[1],inactive
same,outcome,[2],inactive
same,outcome,[3],inactive
same,outcome,[4],inactive
same,outcome,[5],inactive
same,outcome,[6],inactive
same,outcome,[7],inactive
same,outcome,[8],inactive
same,outcome,[9],inactive
same,outcome,[10],inactive
same,outcome,[11],inactive
same,outcome,[12],inactive
same,outcome,[13],inactive
same,outcome,[17],inactive
same,outcome,[14],inactive
same,AC50,[15],23.6 µM (active)
same,outcome,[16],inactive
CC(C)(C)C(O)C(Oc1ccc(Cl)cc1)n1cncn1 (stereo not drawn),outcome,[1],inactive
same,outcome,[2],inactive
same,outcome,[3],inactive
same,outcome,[4],inactive
same,outcome,[5],inactive
same,outcome,[6],inactive
same,outcome,[7],inactive
same,outcome,[8],inactive
same,outcome,[9],inactive
same,outcome,[10],inactive
same,outcome,[11],inactive
same,outcome,[12],inactive
same,outcome,[13],inactive
same,outcome,[17],inactive
same,outcome,[14],inactive
same,outcome,[15],inactive
same,outcome,[16],inactive
COc1cc(OC)nc(NC(=O)NS(=O)(=O)c2cc(NC=O)ccc2C(=O)N(C)C)n1,outcome,[1],inactive
same,outcome,[2],inactive
same,outcome,[3],inactive
same,outcome,[4],inactive
same,outcome,[5],inactive
same,outcome,[6],inactive
same,outcome,[7],inactive
same,outcome,[8],inactive
same,outcome,[9],inactive
same,outcome,[10],inactive
same,outcome,[11],inactive
same,outcome,[12],inactive
same,outcome,[13],inactive
same,outcome,[17],inactive
same,outcome,[14],inactive
same,outcome,[15],inactive
same,outcome,[16],inactive
CCOCN(C(=O)CCl)c1c(C)cccc1CC,outcome,[1],inactive
same,AC50,[2],16.8 µM (active)
same,outcome,[3],inactive
same,outcome,[4],inactive
same,AC50,[5],20 µM (active)
same,AC50,[6],8.23 µM (active)
same,outcome,[7],inactive
same,outcome,[8],inactive
same,AC50,[9],9.55 µM (active)
same,outcome,[10],inactive
same,outcome,[11],inactive
same,AC50,[12],22.8 µM (active)
same,AC50,[13],5.13 µM (active)
same,AC50,[17],21.8 µM (active)
same,outcome,[14],inactive
same,AC50,[15],23.6 µM (active)
same,outcome,[16],inactive
